This is a sample that favours compounds with a hit; in the whole collection about 2.3% have one here.
CHO-K1 Ca antag – nonselective inhibitor or artifact in parental CHO-K1 cells; ATP-induced calcium, Fluo-8 fluorescence; inhibition, % at 3 µM; 0.6% of 360,000 active; AID 602250;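 active = inhibition above a per-plate cutoff, the plate's mean sample inhibition plus 3 SD, cut at about 24% in these data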;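 also: 0% = DMSO plus EC80 ATP and 100% = DMSO alone without ATP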
CHO-K1 Ca PAM – nonselective calcium activators in parental CHO-K1 cells, primary screen, counter-screen for M1 PAM project, cell-based, Fluo-8 calcium fluorescence, full deck, 1536-well; ATP EC20; 0% at ATP EC20, 100% at ATP max; activation, % at 3 µM; 0.02% of 360,000 active;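 active = activation above the run cutoff, the mean activation of all test compounds plus 3 SD, cut at about 40% in these data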;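 also: peak over basal fluorescence ratio in a 140 s read after ATP addition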
CHRM1 agonist – human M1 muscarinic receptor agonists, primary screen, Fluo-8 calcium fluorescence, CHO-K1 cells, HTS. CHO-K1 hM1, agonist mode; 0% DMSO, 100% acetylcholine EC100. activation, % at 3 µM. 0.33% of 360,000 active. AID 588814, 2011;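 active = activation above the run's mean compound activation plus 3 SD, cut at about 16% in these data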;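 also: peak over basal fluorescence ratio within a 140 s kinetic read after compound addition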
M1 ag parental – counter-screen for M1 agonists: effect in parental CHO-K1 cells. 0.48% of 360,000 active. activation, % at 3 µM. Fluo-8 calcium fluorescence; scaled to maximal ATP response, vehicle zero. AID 602248, 2012; in the data active = activation above about 15%;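 also: untransfected CHO-K1 host cells lacking M1 receptor as counterscreen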
M1 PAM – human M1 muscarinic receptor positive allosteric modulators, primary screen, CHO-K1 cells, Fluo-8 calcium fluorescence, 1536-well; Muscarinic acetylcholine receptor M1 (Homo sapiens), P11229; CHO-K1 hM1, ACh EC20; 0% = ACh EC20, 100% = maximal ACh; activation, % at 3 µM; AID 588819, 2011; 0.088% of 360,000 active; in the data active = activation above about 19%, passing the limit was not always enough
M1 antag – human M1 muscarinic receptor antagonists, primary screen, CHO-K1 cells, Fluo-8 calcium fluorescence, 1536-well. CHO-K1 hM1, ACh EC80 antagonist. AID 588852, 2011. 1.3% of 360,000 active. Muscarinic acetylcholine receptor M1 (Homo sapiens), P11229. inhibition, % at 3 µM;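 active = percent inhibition above its own plate's cutoff, namely the mean of that plate's compound wells plus 3 SD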;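 also: peak over basal fluorescence ratio during 140 s after agonist addition; 0% = ACh EC80 plus DMSO and 100% = DMSO alone without agonist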
Numbers without * were called inactive; . = not tested or not shown.

SMILES	CHO-K1 Ca antag	CHO-K1 Ca PAM	CHRM1 agonist	M1 ag parental	M1 PAM	M1 antag
O=C1CSC(c2ccccc2Br)N1c1ccc(Cl)cn1 (stereo not drawn)	-2	18	-6	1	-22	59*
CC1CC(O)C2C3(C)CCCC2(COC3=O)C12CCC1(CCOC1=O)O2 (stereo not drawn)	11	-11	-1	0	5	-4
COc1ccc(C(=O)NNC(=O)c2ccc(C(C)(C)C)cc2)cc1	10	7	-8	4	6	-2
O=C(NCC1CCCCC1)c1csc([C@@H]2C[C@H](O)[C@@H](CO)O2)n1	15	-2	1	3	10	-9
Cc1ccc(OCCOC(=O)C2CCN(S(=O)(=O)c3ccc(C)c(C)c3)CC2)cc1	-10	4	-1	1	9	-11
COCc1c(C(=O)OCC(=O)N2c3ccccc3CC2C)oc2ccccc12 (stereo not drawn)	24*	-7	-1	0	9	9
COCCNC(=O)c1ccc(CN2CCC(Cc3ccccc3)CC2)cc1	-9	10	-9	0	-25	43*
CC1(c2nnnn2-c2ccc3c(c2)OCCO3)CCC(=O)N1CCCn1ccnc1 (stereo not drawn)	-2	-9	.	0	.	.
O=C(CSc1ccc(S(=O)(=O)N2CCOCC2)cn1)Nc1ccc(F)c(F)c1	10	-19	0	10	-14	39*
CC(C)COC(=O)NCCOC(=O)Nc1cccc(Cl)c1	24*	6	4	9	-16	25*
C[C@@H]1O[C@H](CCc2cccc(Cl)c2)CC2=C1C(=O)OC(C)(C)O2	-18	6	.	0	.	.
O=C(NC(=S)Nc1cccnc1)c1cc2ccccc2o1	1	6	-4	2	7	-8
C[N+]1(CCCOC(=O)C2(c3ccccc3)CCCC2)CCOCC1	7	-7	-9	0	-23	100*
O=C(NN1C(=O)NC2(CCCCC2)C1=O)c1cc2cc(Cl)ccc2o1	-19	7	-3	0	7	-9
CN1CCN(c2ccc(NC(=O)COc3ccccc3Cl)cc2)CC1	-4	8	-6	1	-2	-35
Fc1ccc(-[n+]2nc(Nc3ccccc3)sc2-c2c(Cl)cccc2Cl)cc1	-7	2	-2	15*	-20	22
O=C(CN1CCCCC1)NC1CCc2cc3c(cc21)CCC3 (stereo not drawn)	27*	-30	-8	-1	-1	1
O=C(NC1CC1)c1[nH]c(C(F)(F)F)nc1-c1ccccc1	-4	-3	-3	0	1	-17
CC(C)c1ccc(CCNC(=O)c2cccc(S(=O)(=O)N3CCN(C)CC3)c2)cc1	-2	10	3	16*	-2	-2
CC1=CC(=O)C(C(C)C)=C/C1=N/OS(=O)(=O)c1ccccc1	50*	-20	5	20*	-17	61*
Cc1ccc(S(=O)(=O)ON=C2CCN(S(=O)(=O)c3ccccc3)CC2)cc1	-17	7	0	0	8	-7
Oc1c(C(c2ccccc2)N2CCCCC2)ccc2ccccc12 (stereo not drawn)	-7	6	-1	1	10	-14
CCCCn1c(N)c(N(CCOC)C(=O)c2cc(=O)[nH]c3ccccc23)c(=O)[nH]c1=O	-14	0	-5	1	2	-8
Nc1nc2ccc(Cl)cc2cc1C(=O)NCc1ccc(Oc2ccccc2)cc1	28*	-6	.	6	.	.

Screens deposited in PubChem by The Scripps Research Institute Molecular Screening Center.
